# TLR4 MyD88 comp = inhibitors of TLR4-MyD88 association in cells, primary screen, cell-based, HeLa CL3-4, BLA complementation, FRET ratio; 200,000 tested, 0.18% active; inhibition, % at 8.4 µM; AID 861, 2007; HeLa CL3-4 TLR4/MyD88 BLA complementation; in the data active = inhibition above about 25%;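 note: 0% = vehicle and 100% = reference inhibitor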
# Mcl1-Bid inh = Mcl-1/Bid binding inhibitors, primary screen, biochemical, TR-FRET, 1536-well | inhibition, % at 21.7 µM | Induced myeloid leukemia cell differentiation protein Mcl-1 (Homo sapiens), Q07820 | 220,000 tested, 0.97% active | TR-FRET Mcl-1/Bid-Dy647 peptide binding;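 active = compounds that cut the binding signal by more than half at the single screening dose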;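 note: His-tagged Mcl-1 with europium anti-His antibody binding Bid BH3 peptide; 0% = Mcl-1 plus peptide wells and 100% = peptide-only wells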
# Target sequence (Q07820 whole entry, looked up): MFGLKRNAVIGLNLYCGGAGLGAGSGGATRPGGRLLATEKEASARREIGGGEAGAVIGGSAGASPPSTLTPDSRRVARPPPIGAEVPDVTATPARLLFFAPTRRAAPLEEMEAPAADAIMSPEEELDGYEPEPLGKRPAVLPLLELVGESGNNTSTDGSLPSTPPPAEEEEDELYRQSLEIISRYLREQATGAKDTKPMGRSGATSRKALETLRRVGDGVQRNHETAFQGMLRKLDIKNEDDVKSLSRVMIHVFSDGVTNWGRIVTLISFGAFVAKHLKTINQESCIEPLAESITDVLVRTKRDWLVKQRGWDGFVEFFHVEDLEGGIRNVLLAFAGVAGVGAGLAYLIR
# Mcl1-Noxa inh = Mcl-1/Noxa binding inhibitors, primary screen, biochemical, TR-FRET, 1536-well; inhibition, % at 21.7 µM; 220,000 tested, 1.5% active; AID 1022, 2008; TR-FRET Mcl-1/Noxa peptide binding, 2 h;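 active = compounds that cut the protein-peptide binding signal by more than 50% relative to plate controls in a single-dose test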;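 note: His-tagged Mcl-1 with rhodamine Noxa BH3 peptide and terbium anti-His antibody; 0% = Mcl-1 plus Noxa peptide wells and 100% = peptide-only wells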
# Bim-Mcl-1 = inhibitors of Bim peptide binding to Mcl-1, primary screen, biochemical, bead-based flow cytometry, multiplex; inhibition, % at 10 µM; 190,000 tested, 0.1% active; Bim peptide-Mcl-1 binding; in the data active = inhibition above about 40%;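 note: 0% = no compound tracer wells and 100% = peptide blocker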
# NOD2-RIPK2 inh = NOD2-RIPK2 binding disruptors in cells, primary screen, fluorescence, CHO cells, BLA complementation; CCF4 ratio; 360,000 tested, 0.38% active; inhibition, % at 4.98 µM; in the data active = inhibition above about 21%;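 note: 0% = vehicle only and 100% = reference blocker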
# TLR9-MyD88 inh = inhibitors of TLR9-MyD88 association in cells, primary screen, cell-based, CHO, BLA complementation, fluorescence; 340,000 tested, 0.21% active; AID 504734, 2011; CCF4 FRET ratio; Toll-like receptor 9 (Homo sapiens) + Myeloid differentiation primary response protein …; inhibition, % at 4.98 µM;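 active = inhibition above the mean over all tested compounds plus 3 SD, cut at about 21% in these data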;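 note: 0% = DMSO only wells and 100% = clavulanate BLA inhibitor control wells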
# The depositor's hits bear a star; . = no result given. In the library only some 1.8% were active in any assay of this set; here they are far more common.
SMILES,TLR4 MyD88 comp,Mcl1-Bid inh,Mcl1-Noxa inh,Bim-Mcl-1,NOD2-RIPK2 inh,TLR9-MyD88 inh
Nc1nc(Cl)cc(N2CCC(c3cc(-c4ccc(Cl)cc4Cl)n[nH]3)CC2)n1,7.3,-3.8,65.9*,1.0,-5.3,-0.6
N#CC(C(=O)Nc1ccc(Cl)c(Cl)c1)=C1Nc2ccccc2N1,13.5,52.5*,72.7*,-3.0,-5.7,0.5
O=C(C1CCN(Cc2cn[nH]c2-c2ccc(F)cc2F)CC1)N1CCOCC1,-3.8,-22.5,3.0,0.0,1.2,-5.5
N#Cc1c(N)sc2c1CCCCCC2,8.2,-42.6,12.8,-7.0,0.2,-15.6
Cc1ccccc1C(=O)Nc1ccc2c(C#N)c3nc4ccccc4nc3n2c1,9.0,84.1*,70.4*,4.0,10.2,3.2
CCCn1c(NCc2cccs2)nc2ccccc21,-6.6,-15.5,32.9,-4.0,-4.5,5.6
CC(/C=C/c1ccc(N(C)C)cc1)=N\N=C1\NC(=O)CC(C(=O)Nc2ccccc2)S1 (stereo not drawn),-0.7,-49.8,-25.6,0.0,-0.8,2.4
Cc1nc(=S)c2ccccc2[nH]1,-5.4,5.0,16.2,33.0,6.9,9.4
O=C(N/N=C/c1ccncc1)c1cc([N+](=O)[O-])cc([N+](=O)[O-])c1O,3.0,9.1,84.4*,-2.0,1.3,-7.4
O=C(NC1CC1)C1CCN(C2CCN(C(=O)c3ccc4cccc(F)c4n3)CC2)CC1,10.5,-22.1,12.4,0.0,-0.1,-0.9
COc1ccc(C(c2nnnn2C(C)(C)C)N2CCN(c3nc4ccccc4s3)CC2)cc1 (stereo not drawn),-4.6,8.0,10.9,-3.0,-4.2,4.1
O=C(O)c1cc(-c2ccc(/C=C3/SC(=S)N(Cc4ccccc4)C3=O)o2)ccc1Cl,6.0,100.7*,85.1*,16.0,4.5,0.1
CC(=O)c1ccc(N2CCN(C(=O)CCC(=O)Nc3ccc4nc(N5CCN(C)CC5)cc(C)c4c3)CC2)cc1,.,.,.,.,-4.1,-6.2
O=c1[nH]c(=O)n2c(c1-c1ccccc1)OC(CBr)C2 (stereo not drawn),.,.,.,.,-8.1,-1.9
CN(C(=O)c1cc(COc2ccc(F)cc2Cl)on1)C1CCCc2ccccc21 (stereo not drawn),.,.,.,.,0.6,-9.6
NC(=S)N/N=C/c1ccc(-c2ccc([N+](=O)[O-])cc2)o1,12.7,-14.1,52.0*,0.0,5.2,8.3
CCOc1ccccc1-n1c(=O)c2ccccc2c2ccccc2c1=O,-11.3,54.2*,10.0,6.0,-13.0,0.7
Nc1nc(-c2ccco2)c(-c2ccco2)s1,-4.2,-35.0,41.9,-3.0,-6.0,3.1
CN(C)S(=O)(=O)c1ccc(Cl)c(NC(=O)COC(=O)/C=C/c2ccco2)c1,-2.0,-30.8,8.0,-2.0,5.0,-9.0
CCCNC(=O)C1(C)CCN(C(=O)c2ccc3sccc3c2)C1 (stereo not drawn),.,.,.,.,-5.6,.
CCN=c1scc(C)n1/N=C/c1cc(Br)c(O)c(Br)c1,-6.2,-3.6,72.7*,-1.0,2.9,-0.1
Cc1cc(-n2cnnn2)cc(C)c1S(=O)(=O)NCCOc1ccccc1,.,.,.,.,0.1,-3.6
CN1C(=O)/C(=C/c2ccccc2OCc2ccccc2)NC1=S,-17.6,-10.5,4.6,-1.0,0.8,5.0
Clc1cccc(/C=N/Nc2nc(Cl)nc3ccccc23)c1,8.1,-32.1,86.7*,0.0,4.2,5.6
COc1cc(CNc2ccc3[nH]c(=O)[nH]c3c2)cc(Cl)c1OCC(=O)NC(C)(C)C,3.5,-14.2,58.6*,3.0,-4.0,6.2
SMILES,TLR4 MyD88 comp,Mcl1-Bid inh,Mcl1-Noxa inh,Bim-Mcl-1,NOD2-RIPK2 inh,TLR9-MyD88 inh
O=C1NN(c2ccccc2)C(=O)/C1=C/c1ccc(-c2ccc(C(=O)O)cc2)o1,.,.,.,.,-6.2,2.3
N#C/C(=C(/O)c1ccc(Cl)c([N+](=O)[O-])c1)c1nc2ccccc2[nH]1,.,24.9,66.4*,.,-11.2,2.5
Cc1ncc(CO)c(/C=N/NC(=S)Nc2ccc(Cl)c(Cl)c2)c1O,2.1,-61.4,71.0*,-1.0,2.8,-2.5
COc1ccc(Br)c2oc(S)cc(=O)c12,-15.6,-7.1,63.5*,-6.0,-0.4,1.4
CCCC1=C(C(=O)OCC)C(c2ccc(O)cc2)n2ncnc2N1 (stereo not drawn),-11.1,-46.4,67.3*,0.0,3.7,3.9
Cc1[nH]c2c(C)cccc2c1CC(=O)O,-3.0,-40.1,6.9,-1.0,14.6,7.8
Cc1cc2occ(CC(=O)N(C)CC(=O)Nc3ccccc3Cl)c2cc1C,.,.,.,.,1.4,7.0
Cc1ccc(/C=C/C2=Cc3c(sc(NC(=O)CSc4n[nH]c(N)n4)c3C#N)C(C)(C)C2)o1,6.6,-30.0,96.9*,8.0,.,.
CC(C(=O)O)N(c1ccccc1Cl)S(C)(=O)=O (stereo not drawn),.,.,.,.,3.5,12.1
CCC(C)(C)n1nnnc1C(c1cccc(C#N)c1)N1CCN(c2cccc(C)c2C)CC1 (stereo not drawn),-4.3,-10.5,70.4*,-3.0,-4.8,3.4
CCOc1ccc(N(C)S(=O)(=O)c2ccc3[nH]cc(C(=O)NCC4CCCO4)c(=O)c3c2)cc1 (stereo not drawn),1.2,10.6,45.3,4.0,-2.0,2.4
O=C(O)C1=C[C@H](C2CC2)C[C@H](OCCCCO)O1,6.0,-13.3,-21.3,44.0*,-2.5,-10.6
COc1cc2[nH]c(=S)nc(NCCc3ccc(S(N)(=O)=O)cc3)c2cc1OC,12.7,-55.0,59.2*,38.0,1.8,0.9
Cc1nnc(NC(=O)c2cc(-c3ccco3)nc3ccccc23)s1,.,.,.,.,5.3,4.9
CCOc1ccccc1N1CCN(C(=O)c2cc(-c3cccnc3)nc3c(Cl)cccc23)CC1,.,.,.,.,-11.7,-12.9
COc1cc2c(cc1NC(=O)CSc1ccccc1)oc1ccccc12,-7.0,-5.7,7.1,5.0,0.3,-1.4
COc1cccc(N2CCN(C3CC(=O)N(c4ccc(Cl)c(Cl)c4)C3=O)CC2)c1 (stereo not drawn),2.6,58.9*,12.1,-1.0,3.9,1.1
O=[N+]([O-])c1cccc(-c2nc(NCc3ccccc3)c3ccccc3n2)c1,1.9,-2.3,4.5,-9.0,-0.2,3.4
NC(=O)c1sc2nc3c(c(-c4ccco4)c2c1N)CCCC3,.,-84.2,30.9,.,5.6,13.3
c1ccc2nc3ccccc3nc2c1,9.8,85.7*,38.1,0.0,-10.6,1.4
Cc1cc(O)ccc1Nc1nc2ccccc2nc1Nc1ccc(O)cc1C,-12.1,9.0,67.5*,0.0,-5.2,-5.5
C=C(C)C(=O)Nc1cccc(C2=NOC3(C2)C[C@@H](C(N)=O)N(C(=O)C2(C)CC2)C3)c1 (stereo partly drawn),.,-117.6,60.5*,.,-1.0,-8.8
CSCCC(c1nnnn1C1CCCC1)N1CCN(C/C=C/c2ccccc2)CC1 (stereo not drawn),.,.,.,.,6.9,.
O=C1CSc2cc(Cl)ccc2N1,.,.,.,.,-1.8,-4.8
C/C=C\C=C/C(=O)Nc1cccc(C2=NOC3(C2)C[C@@H](C(N)=O)N(C(=O)/C=C/C=C\C)C3)c1 (stereo partly drawn),.,-45.4,54.3*,.,-1.8,2.8

# Screening results from PubChem BioAssay.
